Experimental data as given in PubChem BioAssay AID1159580 (chemical genetic matrix, 2015).
In all, about 5,500 compounds went through this assay and about 2,000 (36%) were called active. Inconclusive results (about 18%) are left out. Rule as the data show it: active = normalized growth mostly below about 0.91 (no sharp cut-off); inconclusive = no clear call, values can overlap the other calls; inactive = mostly above about 0.92. Some of the results follow.

Test: chemical genetic growth profiling, strain panel (AID 1159580);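 also: tested at 20 µM; growth read once vehicle control cultures reached saturation at 30 °C; 1 = growth at the plate median or of vehicle wells; lower values mean less growth of the strain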
Settings: S. cerevisiae deletion strains, growth OD
[1] = locus YJR075W, strain HOC1, active compounds read low
[2] = locus YMR307W, strain GAS1, active compounds read low

Measured: normalized growth

COc1cc2nc(N(C)CCCNC(=O)C3CCCO3)nc(N)c2cc1OC (centres undefined)
inactive: locus YAL021C, strain ccr4, active compounds read low 1.02 | locus YAL026C, strain drs2, active compounds read low 1 | locus YAL030W, strain snc1, active compounds read low 0.979 | locus YBL061C, strain skt5, active compounds read low 0.986 | locus YBR009C, strain hhf1, active compounds read low 1.01 | locus YBR021W, strain FUR4, active compounds read low 0.994 | locus YBR023C, strain chs3, active compounds read low 0.997 | locus YBR171W, strain sec66, active compounds read low 0.988 | locus YBR229C, strain ROT2, active compounds read low 1 | locus YBR231C, strain swc5, active compounds read low 0.998 | locus YBR279W, strain paf1, active compounds read low 0.993 | locus YCL011C, strain gbp2, active compounds read low 0.993 | locus YCL016C, strain dcc1, active compounds read low 1 | locus YCL029C, strain bik1, active compounds read low 1.02 | locus YCL061C, strain MRC1, active compounds read low 0.996 | locus YCL069W, strain vba3, active compounds read low 0.993 | locus YCR088W, strain abp1, active compounds read low 0.986 | locus YDL005C, strain med2, active compounds read low 1 | locus YDL035C, strain GPR1, active compounds read low 1.03 | locus YDL040C, strain nat1, active compounds read low 0.993 | locus YDL074C, strain BRE1, active compounds read low 1.03 | locus YDL101C, strain DUN1, active compounds read low 1.01 | locus YDL185W, strain tfp1, active compounds read low 1.02 | locus YDL192W, strain arf1, active compounds read low 1.01 | locus YDR001C, strain nth1, active compounds read low 0.997 | locus YDR069C, strain doa4, active compounds read low 0.991 | locus YDR101C, strain arx1, active compounds read low 1.01 | locus YDR137W, strain rgp1, active compounds read low 1 | locus YDR159W, strain sac3, active compounds read low 1.03 | locus YDR162C, strain NBP2, active compounds read low 1.03 | locus YDR195W, strain ref2 0.972 | locus YDR297W, strain sur2, active compounds read low 1 | locus YDR318W, strain mcm21, active compounds read low 1.02 | locus YDR334W, strain swr1, active compounds read low 0.999 | locus YDR335W, strain msn5, active compounds read low 1 | locus YDR388W, active compounds read low 0.999 | locus YDR392W, strain spt3, active compounds read low 1.01 | locus YDR502C, strain sam2, active compounds read low 1 | locus YEL003W, strain gim4, active compounds read low 1 | locus YEL037C, strain rad23, active compounds read low 0.998 | locus YEL061C, strain CIN8 (second series), active compounds read low 0.986 | locus YEL061C, strain CIN8, active compounds read low 1.01 | locus YER015W, strain faa2, active compounds read low 0.995 | locus YER016W, strain bim1, active compounds read low 0.998 | locus YER110C, active compounds read low 1 | locus YER111C, strain swi4, active compounds read low 0.987 | locus YER155C, strain BEM2 (second series), active compounds read low 0.999 | locus YER155C, strain BEM2, active compounds read low 0.998 | locus YER167W, strain BCK2, active compounds read low 1.01 | locus YFR010W, strain ubp6, active compounds read low 0.992 | locus YGL078C, strain dbp3, active compounds read low 1 | locus YGL086W, strain mad1, active compounds read low 1.01 | locus YGL167C, strain pmr1, active compounds read low 0.995 | locus YGL173C, strain kem1, active compounds read low 0.994 | locus YGL227W, strain vid30, active compounds read low 0.986 | locus YGL240W, strain doc1, active compounds read low 0.987 | locus YGL248W, strain PDE1, active compounds read low 1.01 | locus YGL253W, strain hxk2, active compounds read low 0.992 | locus YGR135W, strain pre9, active compounds read low 0.998 | locus YGR252W, strain gcn5, active compounds read low 0.95 | locus YHR013C, strain ard1, active compounds read low 0.999 | locus YHR027C, strain rpn1, active compounds read low 0.997 | locus YHR030C, strain SLT2, active compounds read low 1.03 | locus YHR079C, strain IRE1 (second series), active compounds read low 0.997 | locus YHR094C, strain hxt1, active compounds read low 1 | locus YHR129C, strain ARP1, active compounds read low 1.01 | locus YHR142W, strain chs7, active compounds read low 0.979 | locus YHR200W, strain rpn10, active compounds read low 1.01 | locus YIL066C, strain RNR3, active compounds read low 1.04 | locus YIL073C, strain SPO22, active compounds read low 1.03 | locus YIL125W, strain kgd1, active compounds read low 1.01 | locus YIR030C, strain dcg1, active compounds read low 0.995 | locus YJL092W, strain hpr5, active compounds read low 0.995 | locus YJL095W, strain BCK1 (second series), active compounds read low 0.994 | locus YJL095W, strain BCK1, active compounds read low 1.03 | locus YJL115W, strain asf1, active compounds read low 1 | locus YJL129C, strain trk1, active compounds read low 1 | locus YJL134W, strain LCB3, active compounds read low 1.02 | locus YJL154C, strain vps35, active compounds read low 0.993 | locus YJL164C, strain tpk1, active compounds read low 1 | locus YJL166W, strain qcr8, active compounds read low 0.985 | locus YJL168C, strain set2, active compounds read low 0.994 | locus YJL187C, strain SWE1 (second series), active compounds read low 1.02 | locus YJL187C, strain SWE1, active compounds read low 0.999 | locus YJR043C, strain POL32, active compounds read low 1.03 | [1] 1.01 | locus YKL009W, strain mrt4, active compounds read low 1.01 | locus YKL068W, active compounds read low 1.01 | locus YKL085W, strain MDH1 (second series), active compounds read low 1.02 | locus YKL085W, strain MDH1, active compounds read low 1.02 | locus YKL190W, strain CNB1, active compounds read low 1.03 | locus YKR001C, strain vps1, active compounds read low 1.01 | locus YKR026C, strain gcn3, active compounds read low 0.995 | locus YKR091W, strain srl3, active compounds read low 0.995 | locus YLL001W, strain dnm1, active compounds read low 0.99 | locus YLL026W, active compounds read low 0.992 | locus YLL041C, strain sdh2, active compounds read low 0.998 | locus YLR027C, strain aat2, active compounds read low 0.991 | locus YLR039C, strain RIC1, active compounds read low 1.07 | locus YLR058C, strain SHM2, active compounds read low 1.02 | locus YLR102C, strain apc9, active compounds read low 1.01 | locus YLR221C, strain rsa3, active compounds read low 0.998 | locus YLR258W, strain gsy2, active compounds read low 0.994 | locus YLR262C, strain YPT6 (second series), active compounds read low 0.981 | locus YLR262C, strain YPT6, active compounds read low 1.07 | locus YLR268W, strain sec22, active compounds read low 0.99 | locus YLR320W, strain mms22, active compounds read low 1 | locus YLR330W, strain CHS5, active compounds read low 1.02 | locus YLR342W, strain FKS1 (second series), active compounds read low 1.03 | locus YLR342W, strain FKS1, active compounds read low 0.995 | locus YLR357W, strain rsc2, active compounds read low 0.984 | locus YLR370C, strain arc18, active compounds read low 1.01 | locus YLR371W, strain rom2, active compounds read low 1.02 | locus YLR384C, strain iki3, active compounds read low 0.988 | locus YLR418C, strain cdc73, active compounds read low 0.995 | locus YML016C, strain PPZ1, active compounds read low 1.01 | locus YML032C, strain rad52, active compounds read low 1 | locus YML120C, strain ndi1, active compounds read low 0.998 | locus YML124C, strain tub3, active compounds read low 0.997 | locus YMR058W, strain fet3, active compounds read low 0.996 | locus YMR078C, strain ctf18, active compounds read low 0.998 | locus YMR125W, strain sto1, active compounds read low 0.995 | locus YMR129W, active compounds read low 0.987 | locus YMR205C, strain PFK2, active compounds read low 0.993 | locus YMR223W, strain ubp8, active compounds read low 1.03 | locus YMR231W, strain pep5, active compounds read low 1 | [2] 1.02 | locus YNL067W, strain RPL9B, active compounds read low 1.02 | locus YNL071W, strain lat1, active compounds read low 1 | locus YNL209W, strain ssb2, active compounds read low 0.996 | locus YNL233W, strain BNI4, active compounds read low 1.02 | locus YNL248C, strain rpa49, active compounds read low 0.982 | locus YNL250W, strain rad50, active compounds read low 1.04 | locus YNL271C, strain bni1, active compounds read low 1 | locus YNL298W, strain CLA4, active compounds read low 1 | locus YNL307C, strain MCK1, active compounds read low 1 | locus YNL322C, strain KRE1 (second series), active compounds read low 0.985 | locus YNR049C, strain mso1, active compounds read low 0.994 | locus YNR052C, strain pop2, active compounds read low 0.995 | locus YOL012C, strain htz1 0.863 | locus YOL147C, strain pex11, active compounds read low 1.01 | locus YOR001W, strain rrp6, active compounds read low 1 | locus YOR061W, strain CKA2, active compounds read low 1.02 | locus YOR069W, strain VPS5, active compounds read low 1 | locus YOR070C, strain gyp1, active compounds read low 0.998 | locus YOR080W, strain dia2, active compounds read low 0.983 | locus YOR083W, strain WHI5, active compounds read low 1 | locus YOR106W, strain vam3, active compounds read low 1.01 | locus YOR136W, strain idh2, active compounds read low 1 | locus YOR144C, strain elg1, active compounds read low 0.999 | locus YOR184W, strain ser1, active compounds read low 1.03 | locus YOR265W, strain rbl2, active compounds read low 0.988 | locus YOR270C, strain vph1, active compounds read low 1.03 | locus YOR290C, strain snf2, active compounds read low 1.03 | locus YOR316C, strain cot1, active compounds read low 0.999 | locus YPL051W, strain arl3, active compounds read low 0.997 | locus YPL078C, strain atp4, active compounds read low 0.988 | locus YPL106C, strain sse1, active compounds read low 0.991 | locus YPL240C, strain hsp82, active compounds read low 0.974 | locus YPL241C, strain CIN2, active compounds read low 1.01 | locus YPR119W, strain clb2, active compounds read low 0.991 | locus YPR141C, strain kar3, active compounds read low 1.01 | locus YPR163C, strain tif3, active compounds read low 1 | locus YPR167C, strain met16, active compounds read low 1 | strain wtn01, active compounds read low 0.998

CC[C@@H]1C=C/C=C/C[C@H](C)[C@@H](O)[C@](C)(O)C(=O)[C@H](C)[C@@H](O)[C@H](C)C(=O)[C@H](C)[C@@H](O)[C@H](C)/C=C/C(=O)O[C@H]2[C@@H](C)[C@@H](CC1)O[C@@]1(CC[C@@H](C)[C@@H](CC(C)O)O1)[C@@H]2C (some centres undefined)
active: [2] 0.911
inactive: locus YAL040C, strain CLN3, active compounds read low 0.989 | locus YCL061C, strain MRC1 (second series), active compounds read low 1.01 | locus YDR150W, strain NUM1, active compounds read low 1 | locus YDR363W, strain ESC2, active compounds read low 0.961 | locus YER002W, strain NOP16, active compounds read low 0.945 | [1] 0.973 | locus YMR263W, strain SAP30, active compounds read low 1.02 | locus YNL128W, strain TEP1, active compounds read low 0.96 | locus YNL175C, strain NOP13, active compounds read low 0.969 | locus YNL197C, strain WHI3, active compounds read low 0.99 | locus YNL224C, strain SQS1, active compounds read low 0.993 | locus YOR083W, strain WHI5 (second series), active compounds read low 0.971 | locus YPL055C, strain LGE1, active compounds read low 0.936
